Drawing on PubChem BioAssay AID493248 (Broad Institute, 2011), this text covers activity change, negative = inhibition for 60 molecules.

The structures appear in SMILES notation. Hit rate of the full screen: of about 2,300 compounds, about 1,400 (61%) were called active. About 7% were inconclusive and are not listed. How the calls were made is not given here. So high a share suggests a set chosen from earlier hits. These entries were drawn from the full list. Potency and affinity values are given separately.

The target of the test is FAD-linked sulfhydryl oxidase ALR (Homo sapiens) (UniProt P55789). The experiment in a line: ALR-catalysed DTT oxidation blockers – biochemical, H2O2 detection, luminescence, cherry-pick, dose response (AID 493248). Particulars: purified ALR, H2O2 HRP-luminol luminescence; at 10 µM (top of the series).
Chain of FAD-linked sulfhydryl oxidase ALR (Homo sapiens) (P55789 whole entry, looked up): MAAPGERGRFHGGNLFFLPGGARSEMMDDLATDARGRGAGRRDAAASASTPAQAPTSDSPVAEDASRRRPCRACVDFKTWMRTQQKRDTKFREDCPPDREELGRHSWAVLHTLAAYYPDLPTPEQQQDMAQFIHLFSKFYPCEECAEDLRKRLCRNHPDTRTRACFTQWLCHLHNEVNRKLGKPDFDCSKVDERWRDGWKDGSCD
For `CSc1nnc(-c2ccncc2)n1CCCN1CCCC1=O`, the activity change, negative = inhibition was 69.3%.
In the case of `Cc1cc(C(=O)CN2C(=O)CCC2=O)c(C)n1Cc1ccccc1`, the activity change, negative = inhibition is -73.3%.
The figure for `CS(=O)(=O)N(CC(=O)NCc1ccccn1)Cc1ccc(Cl)cc1` is 128%.
Under `N#CCC(=O)Nc1ccc(C(=O)NCCc2c[nH]c3ccccc23)cc1` stands -21.6%; under `COC(=O)[C@@H](N)Cc1ccc(O)c(O)c1`, -110%; under `Cc1cccn2cc(CNc3ccccc3)nc12`, -7.4%.
As to `CC(=O)Nc1cccc(NC(=O)c2cccc(-c3ccc(O)cc3)c2)c1`, the activity change, negative = inhibition was found to be 64.6%.
`Cc1cc(C)n2nc(C(=O)N/N=C/c3ccc(O)cc3)nc2n1`: the activity change, negative = inhibition is -107%.
Under `S=c1[nH]nc(C2CCCCC2)n1/N=C/c1cccs1` stands -12.9%.
The figure for `Nc1nnnn1/N=C/c1ccc(O)cc1` is -84.1%; for `COc1cc(/C=N/N2C(=O)C3C4C=CC(CC4)C3C2=O)ccc1O` (stereo not given) it is -104%; for `CC(=O)c1cc(CC=C(C)C)c(O)cc1O` it is 11.5%.
For `Cc1cccc(C(=O)Nc2onc(C)c2C#N)c1`, the activity change, negative = inhibition was -51.1%.
Regarding `O=C(Nc1nnc(-c2ccco2)o1)c1cccc(Cl)c1`, the activity change, negative = inhibition was -18.4%.
Under `Cc1[nH]nc(-c2ccc(O)cc2O)c1-c1nc2ccccc2s1` stands 368%; under `CC(C)c1ccc(NC2CCCN(C(=O)CCN3CCCC3=O)C2)cc1` (stereo not given), -61%.
`O=C(CCc1ccncc1)N1CCCC(Nc2ccc(F)c(F)c2)C1` (stereo not given): the activity change, negative = inhibition is -11.3%.
Turning to `COc1ccc(NC2CCCN(C(=O)Cn3ccc(C)n3)C2)cc1OC` (stereo not given), the activity change, negative = inhibition came out at 108%.
Under `CC(C)N1C(=O)C2C(c3ccccc3O)NC(C)(C(=O)O)C2C1=O` (stereo not given) stands 4.76%; under `CCc1c(C(=O)NCc2cnn(C)c2)csc1C`, -7.16%; under `Cc1cccc(CSc2nn3c(=O)c(C)nnc3s2)c1`, -99.2%.
Under `Cc1ccc(CNC(=O)C(NS(=O)(=O)c2ccc3nc(C)sc3c2)C(C)C)cc1` (stereo not given) stands 40.5%; under `COc1ccc(NC(=O)CNS(=O)(=O)c2ccc3nc(C)sc3c2)c(OC)c1`, -62.8%.
The figure for `Cc1nc2ccc(S(=O)(=O)NC(C(=O)Nc3nccs3)C(C)C)cc2s1` (stereo not given) is -35.5%.
Turning to `C/C(=N\NS(=O)(=O)c1ccc(Cl)cc1)c1ccc(O)cc1`, the activity change, negative = inhibition was -79.4%.
Under `Cc1cc(NC(=O)Nc2cccc(C)c2C)no1` stands -49%; under `CC(=O)Nc1cccc(N=NN2CCCCC2)c1`, 26.8%; under `O=C(Nc1ccccc1N1CCCC1)c1cccnc1`, -34.6%.
Under `CC(=O)Nc1ccc(S(=O)(=O)NNC(=O)c2cccc(Cl)c2)cc1` stands -37.6%.
`Cc1cc(NC(=O)c2ccoc2C)ccc1Br`: the activity change, negative = inhibition was -11.3%.
As to `COc1ccc(S(=O)(=O)Nc2nc3ccccc3nc2Nc2cccc(C(=O)O)c2)cc1`, the activity change, negative = inhibition was -80.5%.
For the molecule `CCc1nnc(NS(=O)(=O)c2ccc(NC(=O)OC)cc2)s1`, the activity change, negative = inhibition was -99.5%.
The figure for `Cc1nc2ccc(Br)cn2c1NC(C)(C)C` is 15.9%.
Under `O=C1CSC(c2ccccc2)N1c1ccc([N+](=O)[O-])cc1` (stereo not given) stands -50.9%; under `COc1ccc(C2SCC(=O)N2Cc2ccccc2)cc1` (stereo not given), -33.1%.
For `Cc1noc(NS(=O)(=O)c2ccc(NC(=O)CCN3C(=O)c4ccccc4C3=O)cc2)c1C`, the activity change, negative = inhibition was -21.6%.
Turning to `O=C(O)CCCC(=O)N1CCN(c2nc(-c3ccccc3)c3ccccc3n2)CC1`, the activity change, negative = inhibition is -0.988%.
In the case of `COc1ccc(N=C2C(=O)Nc3ccccc32)cc1`, the activity change, negative = inhibition was -24.8%.
The figure for `Cc1ccc(N(C(=O)c2cccs2)C2C=CS(=O)(=O)C2)cc1` (stereo not given) is -56.3%; for `COc1ccc(Nc2nccc(-c3cccc(N)c3)n2)cc1` it is -11.7%.
Consider `CC1CCC2(CC1)NC(=S)N(c1ccccc1)N2` (stereo not given), for which the activity change, negative = inhibition is -28.1%.
In the case of `COC(=O)c1sccc1NC(=O)c1cc(C)on1`, the activity change, negative = inhibition is -8.04%.
For `Cc1nn(C)c(Nc2ccc(Br)cc2)c1Br`, the activity change, negative = inhibition was -46.2%.
On to `COc1ccc(N2CCN(c3ncccn3)CC2)cc1`, for which the activity change, negative = inhibition was -8.28%.
The figure for `Cn1c(CNc2ccc(O)cc2)nc2ccccc21` is -101%; for `COC(=O)c1c(NC(=O)CN2CCN(Cc3ccc4c(c3)OCO4)CC2)sc(C)c1C` it is -8.94%.
For the molecule `Cc1ccccc1NC(=O)CNc1ccccc1N1CCCCC1`, the activity change, negative = inhibition is -89.6%.
The figure for `COc1ccc(S(=O)(=O)N2CCC(C(=O)Nc3ccccc3N3CCCC3)CC2)cc1OC` is -28.9%; for `O=C(Nc1ccccc1N1CCCC1)c1cccc(F)c1` it is -3.33%.
Under `c1ccc2c(c1)CSc1ccccc1N2` stands -6.27%; under `CC1CN(C(=O)Nc2ccc3snnc3c2)c2ccccc21` (stereo not given), -13.6%; under `CCCCCC(=O)N/N=C/c1ccc(N(C)C)cc1`, -20.3%.
With `O=C(CNC(=O)c1ccccc1Br)N/N=C/c1ccc(O)cc1`, the activity change, negative = inhibition was -106%.
As for `CN(C)c1ccc(/C=N/NC(=O)c2sccc2-n2cccc2)cc1`, the activity change, negative = inhibition is -99%.
With `CN(C)c1ccc(C=Nc2cnn(C)c2C(N)=O)cc1`, the activity change, negative = inhibition was -35.9%.
`CCn1c(NC(=O)c2ccc(C)cc2)c2ccccc2nc1=O`: the activity change, negative = inhibition is -48.8%.
Under `O=Cc1c(Sc2ccccc2)nc2ccccn2c1=O` stands -18.4%.
Under `O=C1Oc2ccccc2C(=O)/C1=C\N1CCN(c2ccccc2)CC1` stands -15.7%; under `Cc1ccc(S(=O)(=O)Nc2c(O)ccc3ccccc23)cc1`, 13.8%; under `COc1ccc(OC)c(S(=O)(=O)Nc2cccc3c(O)cccc23)c1`, 31.7%.
